Values joined by “and” are separate entries in the source; they are usually repeats but may differ in a detail not shown here. Identical values can stand only once. Results filed as inconclusive are left out. Entries that show only a call come without a potency. Active and inactive are the calls of the source. Calls come from the whole dose curve; as a rule, active = well fitted cell-killing curve with a large enough effect in the repeat runs; inconclusive = weak or mixed curves, or effect the other way; inactive = flat fitted curve, though single readings scatter.
What was measured:
[1] = cAMP Responsive Elements (CRE) small molecule antagonists, cell-based qHTS assay: qHTS cell viability counter screen (AID 2060913); note: nearly all actives have a fitted effect of over 40% in size
Outline: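 Cytotoxicity counter screen multiplexed with the CRE-bla antagonist read: HEK293T cells in DMEM with dialyzed FBS and 25 mM HEPES were treated 3 hrs under 0.25 uM final NKH477, then viability measured by CellTiter-Glo luminescence.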

[2] = cAMP Responsive Elements (CRE) small molecule agonists, cell-based qHTS assay: qHTS cell viability counter screen (AID 2060914);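 note: viability read after 3 h of compound exposure; nearly all actives have a fitted effect of over 50% in size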
Outline: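 HEK 293T CRE-bla; DMEM + 10% dialyzed FBS, 25 mM HEPES; 18 h pre-incubation; compound 3 h, 37 °C/5% CO2; CellTiter-Glo added after reporter read; luminescence after 30 min RT.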
Potency is the fitted concentration of half-maximal effect.

Row | Structure (SMILES) | Potency [1] | Potency [2]
1 | C=Cc1ccc(O)c(OC)c1 | inactive | inactive
2 | Nc1ncn([C@H]2C[C@H](O)[C@@H](CO)O2)c(=O)n1 | inactive | inactive
3 | CCCCOC(=O)/C=C\C(=O)OCCCC | inactive | inactive
4 | CC(C)(C)NCC(O)COc1cccc2c1C[C@H](O)[C@H](O)C2 (stereo not given in full) | inactive | inactive
5 | CCOCOCC | inactive | inactive
6 | Cc1cccc(C)c1NC(=O)C(C)N (stereo not given) | inactive | inactive
7 | O=C(c1ccccc1)c1ccc(Cl)cc1 | inactive | inactive
8 | C/C=C1/C(=O)C[C@H]2[C@@H]3CCC4=CC(=O)CC[C@]4(C)[C@H]3CC[C@]12C | inactive | inactive
9 | Nc1cccc(N)c1 | inactive | inactive
10 | C[C@]1(Cn2ccnn2)[C@H](C(=O)O)N2C(=O)C[C@H]2S1(=O)=O | inactive | inactive
11 | O=Cc1cc(O)ccc1Br | inactive | inactive
12 | Oc1cccc(O)c1O | inactive | inactive
13 | CCCCCCC1CCCC(=O)O1 (stereo not given) | inactive | inactive
14 | CCN(CC)CC(=O)Oc1ccc(NC(C)=O)cc1 | inactive | inactive
15 | N[C@@H](CCC(=O)O)C(=O)O | inactive | inactive
16 | CCCCOc1ccc(CC(=O)NO)cc1 | inactive | inactive
17 | CCOC(=O)c1ccccc1C | inactive | inactive
18 | CC(C)(c1cc(Br)c(OCC(Br)CBr)c(Br)c1)c1cc(Br)c(OCC(Br)CBr)c(Br)c1 (stereo not given) | inactive | inactive
19 | C[C@@]12CCC[C@H]1[C@@H]1CC[C@H]3C[C@@H](O)CC[C@]3(C)[C@H]1CC2 | inactive | inactive
20 | CCCCOC(=O)CC#N | inactive | inactive
21 | O=C(O)C1(C(=O)O)CCC1.[NH2-].[NH2-].[Pt+2] | inactive | inactive
22 | CC(=O)Nc1ccc(N=Nc2cc(C)ccc2O)cc1 | inactive | inactive

Row | Structure (SMILES) | Potency [1] | Potency [2]
23 | COCCOC(=O)c1ccccc1C(=O)OCCOC | inactive | inactive
24 | CNC(=O)c1cnn(-c2nc(N)c3ncn([C@@H]4O[C@H](CO)[C@@H](O)[C@H]4O)c3n2)c1 | inactive | inactive
25 | C#CC(C)(CC)OC(=O)c1ccccc1C(=O)O (stereo not given) | inactive | inactive
26 | Cc1ccc(N=Nc2c(O)ccc3ccccc23)c(C)c1 | inactive | inactive
27 | COCCOCCOCCOCCO | inactive | inactive
28 | Cc1ccc(/C=N/n2c(-c3ccccc3)csc2=S)cc1 | inactive | inactive
29 | c1ccc(-c2ccc(C(c3ccccc3)n3ccnc3)cc2)cc1 (stereo not given) | inactive | inactive
30 | CCn1cc(C(=O)O)c(=O)c2cc(F)c(N3CCNCC3)nc21 | inactive | inactive
31 | NS(=O)(=O)c1cc2c(cc1C(F)(F)F)NCNS2(=O)=O | inactive | inactive
32 | Cc1cccc([N+](=O)[O-])c1C(=O)O | inactive | inactive
33 | O=C1CCCCCCCCCCCCCC1 | inactive | inactive
34 | CCCCCCCCCCc1ccccc1 | inactive | inactive
35 | CC1=CC(C)C(C=O)CC1 (stereo not given) | inactive | inactive
36 | c1ccc(-c2ccccc2-c2ccccc2)cc1 | inactive | inactive
37 | O=C(O)c1ccccc1C(=O)OCc1ccccc1 | inactive | inactive
38 | c1ccc2c(c1)ccc1ncccc12 | inactive | inactive
39 | CC1=CC[C@H](C(C)C)C=C1 | inactive | inactive
40 | c1ccc(Sc2ccccc2)cc1 | inactive | inactive
41 | CN(C)CCOC(=O)COc1ccc(Cl)cc1 | inactive | inactive
42 | Cc1cc(O)ccc1N | inactive | inactive
43 | O=C(O)C1=NN(c2ccc(S(=O)(=O)O)cc2)C(=O)C1 | inactive | inactive
44 | CC(=O)S[C@H](C(=O)N[C@H]1Cc2ccccc2[C@H]2CCC[C@@H](C(=O)O)N2C1=O)C(C)C | inactive | inactive

Row | Structure (SMILES) | Potency [1] | Potency [2]
45 | CCCCCCC=O | inactive | inactive
46 | COC(=O)CCCC(=O)OC | inactive | inactive
47 | CCCC(=O)O[C@]1(C(=O)CO)CC[C@H]2[C@@H]3CCC4=CC(=O)CC[C@]4(C)[C@H]3[C@@H](O)C[C@@]21C | inactive | inactive
48 | FC(F)(F)c1ccccc1 | inactive | inactive
49 | Oc1cccc2ccccc12 | inactive | inactive
50 | CCN(CC)C(=O)Nc1ccc(OCC(O)CNC(C)(C)C)c(C(C)=O)c1 (stereo not given) | inactive | inactive
51 | O=C(O)CO | inactive | inactive
52 | CCN(CC)CCNC(=O)c1ccc(NC(C)=O)cc1 | inactive | inactive
53 | C=CS(=O)(=O)O | inactive | inactive
54 | COC(=O)CC(C)=O | inactive | inactive
55 | Cc1cc(O)c(C(C)C)cc1Cl | inactive | inactive
56 | CC(C)C[C@@H]1[C@H](c2ccccc2)OC(=O)N1CCCN1CCCCCC1 | inactive | inactive
57 | COc1ccc(CN(CCN(C)C)c2ncccn2)cc1 | inactive | inactive
58 | Oc1ccc(/C=C/c2cc(O)cc(O)c2)cc1 | inactive | inactive
59 | CCCCCCO | inactive | inactive
60 | CC(C)NC(=O)c1ccc(C=O)cc1 | inactive | inactive
61 | CC(C)(C)NCCO | inactive | inactive
62 | O=C(O)CCCCCCCCCCC(=O)O | inactive | inactive
63 | c1cnc2c(c1)ccc1cccnc12 | inactive | inactive
64 | CC(C)Nc1ccccc1 | inactive | inactive
65 | C=CC(=O)OCCOC(=O)CCC(=O)O | inactive | inactive
66 | CC(=O)Nc1cccc(N)c1 | inactive | inactive

Row | Structure (SMILES) | Potency [1] | Potency [2]
67 | C=CC(C)(C)O | inactive | inactive
68 | C=O | inactive | inactive
69 | C[C@H]1COc2c(C3(N)CC3)c(F)cc3c(=O)c(C(=O)O)cn1c23 | inactive | inactive
70 | O=C1CCc2ccccc2O1 | inactive | inactive
71 | CN1[C@@H]2CC(OC(=O)[C@H](CO)c3ccccc3)C[C@H]1[C@@H]1O[C@@H]12 (stereo not given in full) | inactive | inactive
72 | CC(C)CCCC(=O)O | inactive | inactive
73 | C[C@]12CCC(=O)C=C1[C@@H]1C[C@@H]1[C@H]1[C@@H]3[C@@H]4C[C@@H]4[C@@]4(CCC(=O)O4)[C@@]3(C)CC[C@@H]12 | inactive | inactive
74 | O=Cc1c2ccccc2c(Cl)c2ccccc12 | inactive | inactive
75 | CCCCCCCCCCCCCC[N+](C)(C)C | 52.7 µM (active) and 48.5 µM (active) | 52.7 µM (active)
76 | CC(=O)Nc1ccc2c(c1)Cc1cc(NC(C)=O)ccc1-2 | inactive | inactive
77 | O=C1OC2(c3ccccc31)c1cc(Br)c(O)c(Br)c1Oc1c2cc(Br)c(O)c1Br | inactive | inactive
78 | C(=C\c1ccccc1)/CN1CCN(C(c2ccccc2)c2ccccc2)CC1 | inactive | inactive
79 | COc1nc(C)nc(Cl)c1NC1=NCCN1 | inactive | inactive
80 | CCC(C)(Oc1ccc(C2(c3ccc(OC(C)(CC)C(=O)O)cc3)CCCCC2)cc1)C(=O)O (stereo not given) | inactive | inactive
81 | CCOC(=O)C1=NOC(c2ccccc2)(c2ccccc2)C1 | inactive | inactive
82 | O=c1[nH]c(=O)n([C@H]2C[C@H](O)[C@@H](CO)O2)cc1I | inactive | inactive
83 | CC(=O)S[C@@H]1CC2=CC(=O)CC[C@]2(C)[C@H]2CC[C@@]3(C)[C@@H](CC[C@@]34CCC(=O)O4)[C@H]12 | inactive | inactive
84 | CC(=O)Nc1nnc(S(N)(=O)=O)s1 | inactive | inactive
85 | Cc1cccc(Br)c1 | inactive | inactive
86 | CC(C)OC=O | inactive | inactive
87 | O=c1[nH]nc(-c2ccc([N+](=O)[O-])o2)o1 | inactive | inactive
88 | CCCCCC1CCCC(=O)O1 (stereo not given) | inactive | inactive

Row | Structure (SMILES) | Potency [1] | Potency [2]
89 | CCCCCCCCCCCCCCC(=O)O | inactive | inactive
90 | CC(C)(C)OC(=O)c1cccc(N)c1 | inactive | inactive
91 | CC(C)(C)c1ccc(S)cc1 | inactive | inactive
92 | CCc1cc(SCc2sc(-c3ccc(C(F)(F)F)cc3)nc2CN2CCN(c3ccc(OC)cc3)CC2)ccc1OCC(=O)O | 54.5 µM (active) | 61.1 µM (active)
93 | Brc1cc(Br)c(Oc2cc(Br)c(Br)cc2Br)cc1Br | inactive | inactive
94 | C[C@]12CC[C@@H]3c4ccc(O)cc4CC[C@H]3[C@@H]1CCC2=O | inactive | inactive
95 | CC(=O)[C@H]1CC[C@H]2[C@@H]3C[C@H](C)C4=CC(=O)CC[C@]4(C)[C@H]3[C@@H](O)C[C@]12C | inactive | inactive
96 | CCC(=O)c1c(O)cc(O)cc1O | inactive | inactive
97 | N=C(N)c1ccc(OCCCOc2ccc(C(=N)N)cc2)cc1 | inactive | inactive
98 | C[C@@H](Oc1ccc(CNC(=O)c2cccnc2Oc2ccc3c(c2)OCO3)c(F)c1)C(=O)O | 13.7 µM (active) | inactive
99 | CC(CO)(CO)[N+](=O)[O-] | inactive | inactive
100 | COP(=O)(OC)OC(c1ccc(Cl)cc1)P(=O)(OC)OC (stereo not given) | inactive | inactive
101 | CC(C)NCCCC1(C(N)=O)c2ccccc2-c2ccccc21 | inactive | inactive
102 | O=C(Nc1cccc2c(=O)cc(-c3nn[nH]n3)oc12)c1ccc(OCCCCc2ccccc2)cc1 | inactive | inactive
103 | CC(C)c1cc2c(cc1S(=O)(=O)O)[C@@]1(C)CCC[C@@](C)(C(=O)O)[C@@H]1CC2 | inactive | inactive
104 | CCC(C)SSC(C)CC (stereo not given) | inactive | inactive
105 | O=C(O)c1ccccc1[N+](=O)[O-] | inactive | inactive
106 | COc1ccc([C@@H]2CC(=O)c3c(O)cc(O[C@@H]4O[C@H](CO[C@@H]5O[C@@H](C)[C@H](O)[C@@H](O)[C@H]5O)[C@@H](O)[C@H](O)[C@H]4O)cc3O2)cc1OC | inactive | inactive
107 | CO[C@H]1C=CO[C@@]2(C)Oc3c(C)c(O)c4c(O)c(c(/C=N/N5CCN(C)CC5)c(O)c4c3C2=O)NC(=O)/C(C)=C\C=C[C@H](C)[C@H](O)[C@@H](C)[C@@H](O)[C@@H](C)[C@H](OC(C)=O)[C@@H]1C | inactive | inactive
108 | C=CCOC(=O)CC(C)C | inactive | inactive
109 | Cc1ccc(S(=O)(=O)NC(=O)NC2CCCCCCC2)cc1 | inactive | inactive
110 | Cn1nnc2c(C(N)=O)ncn2c1=O | inactive | inactive
